Over roughly 18,000 sequences, “log2 normalized intensity” has its median near 0.36; the highest 2% begin near 7.3. What follows is part of a selection rich in the highest values, with near analogues and random picks from the rest.

The assay concerns the target T1, HNF4alpha8 (COS-7 nuclear extract) (Homo sapiens, UniProt P41235-5 1-452).
T1 sequence: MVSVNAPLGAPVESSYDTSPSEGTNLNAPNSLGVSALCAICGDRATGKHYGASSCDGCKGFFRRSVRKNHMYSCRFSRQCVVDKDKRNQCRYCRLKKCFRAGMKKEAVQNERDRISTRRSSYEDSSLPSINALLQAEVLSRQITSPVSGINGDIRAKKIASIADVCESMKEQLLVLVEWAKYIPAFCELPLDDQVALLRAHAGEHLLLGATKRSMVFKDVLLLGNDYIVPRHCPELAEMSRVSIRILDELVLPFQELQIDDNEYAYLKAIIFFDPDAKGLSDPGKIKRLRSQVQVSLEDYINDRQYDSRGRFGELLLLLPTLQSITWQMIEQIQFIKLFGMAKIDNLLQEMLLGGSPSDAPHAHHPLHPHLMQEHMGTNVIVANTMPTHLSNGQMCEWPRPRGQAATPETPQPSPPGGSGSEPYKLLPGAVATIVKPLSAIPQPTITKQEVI
Kind of assay: protein-binding microarray; COS-7 nuclear extract on double-stranded Agilent 4x180k PBM; binding buffer, salt, pH and temperature not given in the material; high values mean tight binding. The settings on record: chain copies: 2; label: 3' end of strand 1 on the slide; dsDNA, one strand shown. Summed up: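 Using CaPO4, COS-7 cells were transiently transfected with a human HNF4α isoform expression vector, and their nuclear extracts were applied to a custom Agilent SurePrint G3 4x180k double-stranded oligonucleotide array (~60 nt; ~44,000 test sequences in quadruplicate). Bound HNF4α was imaged at 2-µm resolution with an Agilent G2565CA scanner. Agilent software supplied the background-corrected, normalized gProcessedSignal that serves as the binding signal.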
For “CAGCAACACTCTACTACTTGACCTTTGAAAGCCTAGGGAGATTAGAGTATCGGTCGA”, the binding signal stood at 6.62 log2 normalized intensity. The result for “TCTGTCTGAGACCACTTAAGCCTGGAATTCGCCTAGGGAGATTAGAGTATCGGTCGA” reads -0.0786 log2 normalized intensity; that for “CCCTCAGAGCTCAGATGAACTTTGCCTTAGGCCTAGGGAGATTAGAGTATCGGTCGA”, 6.28 log2 normalized intensity; that for “CGACCTCCCCGTCACCCTCCCCGCCACCCCGCCTAGGGAGATTAGAGTATCGGTCGA”, 7.01 log2 normalized intensity. As for “CCATGGTAAGAACTACAGTTGACCTTTGAAGCCTAGGGAGATTAGAGTATCGGTCGA”, the binding signal amounted to 8.15 log2 normalized intensity.

As to “CTGGAGTCCAAAGGTCAGCAAGCCTGGAGTGCCTAGGGAGATTAGAGTATCGGTCGA”, the binding signal amounted to 7.44 log2 normalized intensity. In the case of “CCCATCCGCAGTGGGAGAGCAAGGGTCAAGGCCTAGGGAGATTAGAGTATCGGTCGA”, the binding signal came to 4.51 log2 normalized intensity. On to “AAGGTCAGCAAGCCTGGAGTTCTGATGTTCGCCTAGGGAGATTAGAGTATCGGTCGA”, for which the binding signal worked out at 0.91 log2 normalized intensity. Under “CCTTTGGACTGTCCTTTGCTAGATTCTTTCGCCTAGGGAGATTAGAGTATCGGTCGA” stands 2.13 log2 normalized intensity; under “CCAATTATTGCGAGTTTAGGAGGGTTCCTGGCCTAGGGAGATTAGAGTATCGGTCGA”, -0.0269 log2 normalized intensity; under “TTGGCTCTTATGTCCCTCCTGACCTTTGGAGCCTAGGGAGATTAGAGTATCGGTCGA”, 9.16 log2 normalized intensity. In the case of “TTACCATATTTACTTATGGTTTGACCCTGCGCCTAGGGAGATTAGAGTATCGGTCGA”, the binding signal was 5.23 log2 normalized intensity. The result for “CTCTTTTACTGTACTTCTTTAGGACTGCTCGCCTAGGGAGATTAGAGTATCGGTCGA” reads 1.37 log2 normalized intensity. The result for “TTGTCCTTAGACAGTAACCCTTGAGCTCTGGCCTAGGGAGATTAGAGTATCGGTCGA” reads 3.73 log2 normalized intensity; that for “TGTGGGTAATTAATCTGATCGCCCTCCCCCGCCTAGGGAGATTAGAGTATCGGTCGA”, 5.29 log2 normalized intensity. Under “ACCTTTGTCCTCATTGAGCCCTCCCCTTGTGCCTAGGGAGATTAGAGTATCGGTCGA” stands 4.38 log2 normalized intensity; under “TAAGACTAACCTTTGACCATCCACGGATGCGCCTAGGGAGATTAGAGTATCGGTCGA”, 5.5 log2 normalized intensity; under “ACATTAATCAGTCGCGTATCTGACTTTATCGCCTAGGGAGATTAGAGTATCGGTCGA”, 0.606 log2 normalized intensity.

For “CGCTCTGAGTGACCTTTCACCCGCGCCCAGGCCTAGGGAGATTAGAGTATCGGTCGA”, the binding signal was 6.45 log2 normalized intensity. The result for “AGGGGCTATTTCTGACCTTTGCACCAGAGAGCCTAGGGAGATTAGAGTATCGGTCGA” reads 7.69 log2 normalized intensity; that for “GTACTTAAAAATGCCTTTCATCTTTGAGAAGCCTAGGGAGATTAGAGTATCGGTCGA”, 0.583 log2 normalized intensity; that for “CTAGGCTCCAGGGCACTGCCCTTTGGAACCGCCTAGGGAGATTAGAGTATCGGTCGA”, 7.42 log2 normalized intensity. Take “AGCAGCATAAAGGACTTTCAACCCTGTGATGCCTAGGGAGATTAGAGTATCGGTCGA”: the binding signal is 3.89 log2 normalized intensity.

With “AACTCTCAGTTTGGCTCTTATGTCCCTCCTGCCTAGGGAGATTAGAGTATCGGTCGA”, the binding signal is 0.947 log2 normalized intensity. Under “GGGTTTGTTTTTTGCCCTTTGTACCCACACGCCTAGGGAGATTAGAGTATCGGTCGA” stands 8.41 log2 normalized intensity. As for “GTGGTCCTAAGACTGACCTTTGATCATTTGGCCTAGGGAGATTAGAGTATCGGTCGA”, the binding signal amounted to 9.52 log2 normalized intensity. The result for “CTAAGCAGGCACATTCCAGGACCTTTGCTCGCCTAGGGAGATTAGAGTATCGGTCGA” reads 4.83 log2 normalized intensity; that for “TAGGTATGCCCCATGGTAAGAACTACAGTTGCCTAGGGAGATTAGAGTATCGGTCGA”, 1.21 log2 normalized intensity; that for “TTTGAAAGAAAGAGACCTTTACCCTGACCTGCCTAGGGAGATTAGAGTATCGGTCGA”, 4.47 log2 normalized intensity.

For the sequence “AAAGTTTCCTCTCCTGCCCTACTCCCTTAAGCCTAGGGAGATTAGAGTATCGGTCGA”, the binding signal amounted to 2.63 log2 normalized intensity. Take “GGAGGAGACTTTGACCTCTGCTAGGTTTGGGCCTAGGGAGATTAGAGTATCGGTCGA”: the binding signal is 5.5 log2 normalized intensity. The result for “AGGTCGCAAGCACTGGCTCTGGGGTCAAAGGCCTAGGGAGATTAGAGTATCGGTCGA” reads 4.08 log2 normalized intensity. Under “GTGGGTGCCAAACAAAAAGGGCAAAGGTCAGCCTAGGGAGATTAGAGTATCGGTCGA” stands 8.84 log2 normalized intensity; under “ACCAGACTACCTCTTTAGGCTGGACTCTGAGCCTAGGGAGATTAGAGTATCGGTCGA”, 4.7 log2 normalized intensity. The result for “GTTACCTTGGGGTCAAAGTACATCCCCTAAGCCTAGGGAGATTAGAGTATCGGTCGA” reads 7.38 log2 normalized intensity. For “CAATCCAGAAGGCGCTGAACTTTGCCTTGTGCCTAGGGAGATTAGAGTATCGGTCGA”, the binding signal worked out at 5.04 log2 normalized intensity. The result for “CTGGCTTTCATTCCACTGACTTGCAACCTTGCCTAGGGAGATTAGAGTATCGGTCGA” reads 1.09 log2 normalized intensity. For “TCAGCCTTCTCCGCGGCGGGCCCTCGACCTGCCTAGGGAGATTAGAGTATCGGTCGA”, the binding signal amounted to 0.757 log2 normalized intensity. Under “ACAGCACTGACCTTTGAGAGTCAACACTGAGCCTAGGGAGATTAGAGTATCGGTCGA” stands 3.53 log2 normalized intensity. The result for “TTCTCTGTGACCTTTGGAAGGTGGGGGAGGGCCTAGGGAGATTAGAGTATCGGTCGA” reads 4.92 log2 normalized intensity. The result for “AAAATACCTGGAAGTATTTATTGAGCACACGCCTAGGGAGATTAGAGTATCGGTCGA” reads -0.121 log2 normalized intensity; that for “TAGGGAAAATAGTGACCCTGTCTCTCAGTCGCCTAGGGAGATTAGAGTATCGGTCGA”, 1.62 log2 normalized intensity.

“GAGAGAAAAAATCAGAGAGCAAAGGTGATCGCCTAGGGAGATTAGAGTATCGGTCGA”: the binding signal came out at 2.63 log2 normalized intensity. Under “GACCATGTGATGTGAAGAGTGTGGACTTTCGCCTAGGGAGATTAGAGTATCGGTCGA” stands 4.87 log2 normalized intensity.

The values are drawn from paper PMC10726135, “HNF4α isoforms regulate the circadian balance between carbohydrate and lipid metabolism in the liver”.
